In the library only some 3% were active in any assay of this set; here they are far more common.
Calpain2 inh: calpain II (pig) inhibition; purified calpain II, fluorogenic peptide substrate, 30 min; inhibition, % at 16 µM; 220,000 compounds, 0.37% hits;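 active = inhibition above about 50%, limit read from the data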
Efa HMGR inh: inhibitors of class II HMG-CoA reductase from Enterococcus faecalis; AID 1066; 190,000 compounds, 0.41% hits; inhibition, % at 10 µM; purified E. faecalis HMGR, NADPH absorbance 340 nm kinetic;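 active = inhibition above a set limit, the median over all tested compounds plus 3 SD, cut at about 9.5% in these data; inconclusive = no clear call, values can overlap the other calls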;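 also: enzyme runs in reverse so mevalonate oxidation gives rising NADPH absorbance; 0% = complete reaction with DMSO and 100% = background rate lacking mevalonate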
14-3-3 Bad PPI: disrupts binding of bovine 14-3-3 zeta to phospho-Bad peptide. P63103. inhibition, % at 21.7 µM. 220,000 compounds, 0.71% hits. AID 781. TR-FRET 14-3-3zeta/Dy647-pBad peptide displacement, 1 h;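 active = inhibition above about 70%, limit read from the data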;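 also: 0% = full 14-3-3 plus peptide FRET controls and 100% = background without 14-3-3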
Target sequence (P63103 whole entry, looked up): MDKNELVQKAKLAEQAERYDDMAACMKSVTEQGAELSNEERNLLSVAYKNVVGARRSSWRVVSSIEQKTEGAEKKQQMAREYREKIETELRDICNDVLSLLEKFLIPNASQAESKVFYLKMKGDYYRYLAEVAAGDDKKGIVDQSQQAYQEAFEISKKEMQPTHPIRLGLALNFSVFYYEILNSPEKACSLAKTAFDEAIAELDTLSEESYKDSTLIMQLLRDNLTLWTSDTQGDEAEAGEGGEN
TNF death inh: TNF-alpha cell death inhibition in Jurkat FADD-/- cells; 220,000 compounds, 0.068% hits; Jurkat FADD-/- TNF necroptosis rescue, ATP luminescence, 24 h; 0 = TNF only, 100 = no-TNF cells; AID 463075; activation (protection from cell death), % at 10 µM;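 active = activation, meaning protection from cell death, of at least 50% relative to plate controls; inactive = activation below 50%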;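 also: necroptosis triggered by 40 ng/mL TNF-alpha added together with compound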
L929 necroptosis: blocks zVAD induced death of L929 cells; L929 zVAD necroptosis rescue, ATP luminescence, 24 h; with zVAD 60 µM; viability rescue, % at 10 µM; 220,000 compounds, 0.38% hits;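 active = activation, scaled between plate controls, above about 75%, limit read from the data; inactive = activation under that limit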;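 also: 0% = zVAD with DMSO and 100% = DMSO alone without zVAD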
ROMK mod: modulators of human ROMK potassium channel. AID 1918. B-score at 10 µM. Tet-inducible ROMK, thallium flux fluorescence; actives lie on both sides. P48048. 130,000 compounds, 2% hits;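 active = signal ratio slope over the read window, or its plate-corrected B-score, at least 3 SD from the plate mean, either direction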;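 also: B-score of the F/F0 ratio slope over 7 to 12 s after thallium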
ROMK retest: human ROMK channel modulation, retest confirmation | AID 1917 | 3,000 compounds, 54% hits | ROMK thallium flux, fluorescence ratio; stronger effect = lower value | shares compounds with ROMK mod | normalized thallium flux (F/F0 slope) at 10 µM;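 active = Flux at 10 µM at least 3 SD below or above vehicle control mean in one or both replicates; inconclusive = no clear call, values can overlap the other calls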
* = called active by the depositor; u = inconclusive; x = not tested or not shown.

SMILES	Calpain2 inh	Efa HMGR inh	14-3-3 Bad PPI	TNF death inh	L929 necroptosis	ROMK mod	ROMK retest
CC(C)c1ccc(/C=N/NC(=O)CC(=O)NC2CCCCC2)cc1	34	-7	-6	1	5	-9.2*	0.072
CCCNC(=O)COC(=O)c1ccccc1OCc1ccc(Cl)cc1	24	-7	-131	0	0	-0.23	x
COCCn1nnnc1C(c1cc(OC)ccc1OC)N1CCc2ccccc2C1 (centres undefined)	21	4	6	0	0	-2.1*	0.078
O=C(c1ccc([N+](=O)[O-])cc1)N(Cc1ccc(Br)cc1)N1C(=O)CCCC1=O	-26	0	-7	3	-2	-7.3*	0.037*
C/C(=N\NC(=S)Nc1c(C)cccc1C)c1ccc(O)cc1	0	x	-3	-2	0	x	0.078
Cc1ccc(NC(=O)CN(C)C(=O)c2nn(C)c(=O)c3ccccc23)cc1	-13	x	-5	-2	0	x	x
COc1ccc(C(=O)N/N=C(\C)CC(=O)Nc2cccc(C(F)(F)F)c2)cc1	11	x	-1	-1	0	-1.3	x
O=C(CCl)Nc1nc(-c2ccco2)c(-c2ccco2)s1	3	2	17	-1	1	-4.2*	0.053*
CC(=O)N1CCc2ccc(S(=O)(=O)N3CCc4ccccc43)cc21	-12	-2	1	-2	0	-0.86	x
Cc1cc(C(=O)Nc2ncn(Cc3ccc(F)cc3)n2)ccc1[N+](=O)[O-]	9	x	1	-1	-1	x	x
Cc1cc(C(C)(C)C)cc(C)c1Cn1c2[n+](c3ccc(C(F)(F)F)cc31)CCCCC2	-25	2	15	0	4	-4.9*	0.048*
c1csc(CNc2ncnc3sccc23)c1	x	x	x	-8	0	-2.9*	0.066*
Cc1cnc2ncc3sccc3c2c1	6	1	-1	0	x	-3.6*	0.059*
CC(C)=NNc1nc(-c2ccccc2)c(C)s1	-36	-3	-15	1	1	-0.72	x
C=CCOC(=O)C1C(=O)CC(C)(O)C(C(=O)OCC=C)C1c1ccc(OC)cc1 (centres undefined)	-2	-7	9	1	0	1.2*	0.075
COc1ccc(C(=O)CSc2[nH]c(=O)cc(C(F)(F)F)c2C#N)cc1	6	x	13	2	3	x	0.068*
CC(=O)Nc1nnc(SCc2ccc(F)cc2)s1	11	0	-7	0	0	x	x
O=C(NC(Nc1nc2ccc([N+](=O)[O-])cc2s1)(C(F)(F)F)C(F)(F)F)c1ccccc1Cl	-12	-5	9	-11	4	x	u
COc1ccc(N/C=C2\C(=O)CCc3c2oc2cc(Cl)c(O)c(Cl)c32)cc1	-27	x	25	3	1	x	0.064*
O=C1CSC(c2ccccc2Cl)N1 (centres undefined)	9	-4	-4	-1	-1	3.5*	0.089
CCOc1cc(/C=N/NC(=O)CN2CCCCC2)ccc1OCc1cccc(Cl)c1	28	-6	7	5	1	-4.6*	u
Cc1ccc(N2C(=O)c3ccccc3C2=O)cc1	0	x	1	4	0	0.25	x
Cc1ccc(Nc2nc(-c3sc(NC(=O)c4cccc(Cl)c4)nc3C)cs2)cc1	-119	-4	47	1	0	x	x
CCCCC(CC)CNC(=O)CCS(=O)(=O)c1cccc2nonc12 (centres undefined)	12	0	-6	-1	2	x	u
CCc1ccc2[nH]c3nc(SCc4nnc(-c5ccccc5)o4)nnc3c2c1	12	x	12	2	1	x	x
SMILES	Calpain2 inh	Efa HMGR inh	14-3-3 Bad PPI	TNF death inh	L929 necroptosis	ROMK mod	ROMK retest
CN(C)CCOc1cc(Cl)cc(Cl)c1	10	-1	-7	0	-1	x	x
C/C(=N/NC(=O)CCC(=O)Nc1cccc(Cl)c1)c1ccc(C)cc1	20	3	-6	0	0	-0.27	x
CCc1ccc(OCCCC(=O)Nc2ccc(S(N)(=O)=O)cc2)cc1	13	-3	0	2	0	-1.3	x
CCOC(=O)C(Sc1ncnc2c1sc1nc(N3CCOCC3)c3c(c12)CCCC3)c1ccccc1 (centres undefined)	-79	1	2	-4	1	x	x
CS/C(Nc1cc(Cl)ccc1Cl)=C(/C#N)C(=O)c1ccco1	42	x	13	-14	-2	x	0.051*
O=C(c1ccccc1)c1cc(Cl)ccc1N1C(=O)C=CC1=O	26	-3	10	-1	0	-2.7*	0.062*
O=S(=O)(NC1CCN(Cc2ccccc2)CC1)c1ccc2ccccc2c1	-1	0	-15	4	0	-3.5*	0.064*
CN1\C(=C/C=C/C=C/C=[N+](C)C)C(C)(C)c2ccccc21	-24	0	-80	-12	-1	-3.6*	0.051*
Cc1cccc(NC(=O)C(C)OC(=O)c2ccccc2NS(=O)(=O)c2cc(C)c(C)c([N+](=O)[O-])c2)c1 (centres undefined)	-18	0	14	4	2	-3*	0.061*
COC(=O)/C=C1\C(=O)N(c2nc3ccccc3s2)C(=S)N1c1ccc(F)cc1	-171	1	-14	-1	-1	-2.8*	0.064*
O=C(NNC(=O)c1ccc2ncccc2c1)c1ccc(Cl)cc1	8	1	-4	0	2	-1.2	x
c1ccc2c(c1)oc1c(Nc3ccc4c(c3)OCO4)ncnc12	-112	-7	51	-7	0	x	x
Cc1[nH]c(=O)[nH]c(=O)c1S(=O)(=O)N1CCCC(C(=O)NCCC2=CCCCC2)C1 (centres undefined)	-8	-6	-18	1	2	-0.14	x
c1cc2c(cn1)cnc1cscc12	-47	-1	-2	-1	3	2.6*	0.092
COc1cc(OC)cc(C(=O)NC2CCN(CC(=O)Nc3cccc4ccccc34)CC2)c1	-15	-1	-8	3	1	x	x
CC(C)(C)c1[nH]nc2c1C(c1ccsc1)C(C#N)=C(N)O2 (centres undefined)	-23	-1	-6	-1	15	0.35	x
CCCOc1ccc(C2NC(=S)NC(C)=C2C(=O)c2ccccc2)cc1OC (centres undefined)	-1	2	5	-1	1	x	x
CC(OC(=O)CNC(=O)c1ccccc1F)C(=O)Nc1nc(-c2ccccc2)cs1 (centres undefined)	27	-5	1	1	x	-0.02	x
Cc1cccc(OCC(=O)Nc2ccccc2C(=O)N2CCOCC2)c1	21	1	4	1	0	3.1*	u
COc1cccc(C(=O)N(C)c2nnc(-c3ccncc3)s2)c1	7	-2	-12	-2	0	x	0.081

Source: PubChem (several laboratories)
